Experimental data from PubChem BioAssay (NCI).
The panel holds about 83,000 compounds, 20% with a hit somewhere; the sample as a whole holds those more often.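 Activity criterion: percent growth below 10, measured after cells in 96-well plates were exposed to a single compound concentration for 48 hours.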 Active and inactive are the calls of the source.

Experiments:
Experiment in all cases: NCI-60 one-dose screen, 48 h (100 = growth as untreated, 0 = no growth, -100 = all killed)
[1] = test system: NCI-H522 lung; conditions: 10 µM unless noted
[2] = test system: A549/ATCC NSCLC; conditions: 10 µM unless noted
[3] = test system: COLO 205 colon; conditions: 10 µM
[4] = test system: SK-MEL-2 melanoma; conditions: 10 µM unless noted
[5] = test system: EKVX NSCLC; conditions: 10 µM unless noted
[6] = test system: TK-10 renal; conditions: 10 µM unless noted
[7] = test system: ACHN renal; conditions: 10 µM unless noted
[8] = test system: CCRF-CEM leukemia; conditions: 10 µM unless noted
[9] = test system: SR leukemia; conditions: 10 µM
[10] = test system: RPMI-8226 leukemia; conditions: 10 µM unless noted
[11] = test system: OVCAR-5 ovarian; conditions: 10 µM unless noted
[12] = test system: OVCAR-4 ovarian; conditions: 10 µM unless noted
[13] = test system: SK-OV-3 ovarian; conditions: 10 µM unless noted
[14] = test system: IGROV1 ovarian; conditions: 10 µM
[15] = test system: HS 578T breast; conditions: 10 µM unless noted
[16] = test system: NCI/ADR-RES ovarian; conditions: 10 µM unless noted
[17] = test system: M14 melanoma; conditions: 10 µM unless noted
[18] = test system: HCT-116 colon; conditions: 10 µM unless noted

Measured: growth

O=[N+]([O-])c1ccc(F)c([N+](=O)[O-])c1F
active: [9] 8.94%
inactive: [1] 95.3% | [2] 96% | [3] 115% | [4] 93.7% | [5] 100% | [6] 99.9% | [7] 113% | [8] 61.7% | [10] 93.5% | [11] 107% | [12] 116% | [13] 105% | [14] 105% | [15] 103% | [16] 109%

C/C(=C\C(=O)O[C@H]1[C@@H]2[C@H](C)CC[C@H]2[C@]2(C)O[C@@]1(C1CCCCC1)C[C@H]2OC(=O)CO)c1ccccc1
inactive: [1] 20.3% | [17] 47.4% | [4] 55.8% | [5] 48% | [6] 70.5% | [11] 82.9% | [12] 38.5% | [13] 59.7% | [14] 71.1%
active: [7] -16.5% | [8] 7.86% | [10] -28.7% | [15] -28.1% | [16] 7.73% | [18] 7.81%

CC12CCC(=O)C=C1CCC1C2CCC2(C)C(C(=O)COC(=O)Cc3ccc(N(CCCl)CCCl)cc3)CCC12 (stereo unspecified)
active: [9] -2.48%
inactive: [1] 81.9% | [3] 88.5% | [17] 104% | [4] 20.6% | [5] 53.1% | [6] 112% | [7] 40.3% | [8] 26.7% | [10] 46.4% | [11] 119% | [12] 91% | [13] 90% | [15] 82.4% | [16] 91.8% | [18] 82.4%

CC(C)(C)NCC(O)c1ccccc1Cl (stereo unspecified)
inactive: [5] 53.6% | [6] 17.3% | [7] 53.7% | [8] 10.5% | [11] 11% | [12] 60.3% | [14] 45.5% | [16] 85.6%
active: [1] -37.2% | [17] -12.8% | [10] 6.19% | [13] 9.23% | [15] 3.29%

c1ccc([As]=[As]c2ccccc2)cc1 (stereo unspecified)
inactive: [15] 37.8%
active: [2] -22.8% | [3] -89.6% | [6] -86% | [7] -99.1% | [9] -47.5% | [10] -47.4% | [11] -7.9% | [12] 7.07% | [16] 9.34% | [18] -99.4%

C[CH2][Pb]([CH2]C)([CH2]C)[O]C(=O)c1ccc(N)cc1
inactive: [17] 60% | [4] 39.3% | [7] 70.7% | [10] 59.1% | [11] 85.1% | [12] 57% | [13] 76.4% | [14] 61.9% | [16] 59.7% | [18] 57.7%
